Compound activity (PubChem BioAssay)
IMPase cell inh – membrane-permeable compound that blocks inositol monophosphatase. AID 901. 120,000 tested, under 10 active. inhibition (IP1 accumulation), % at 46.1 µM. CHO-M1 cells, IP1 accumulation, HTRF TR-FRET ratio. P97697; active = well fitted curve in the direction sought with a large enough effect in the signal ratio, not every such curve was filed as active; inconclusive = small, poorly fitted or top-dose-only effect, or a change in a side signal; inactive = no such curve, though single readings can be large or run the other way; the % refers to the signal ratio;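 note: cells stimulated with carbachol in lithium chloride buffer; higher means more IMPase inhibition seen as more IP1 and lower FRET ratio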
Target sequence (P97697 whole entry, looked up): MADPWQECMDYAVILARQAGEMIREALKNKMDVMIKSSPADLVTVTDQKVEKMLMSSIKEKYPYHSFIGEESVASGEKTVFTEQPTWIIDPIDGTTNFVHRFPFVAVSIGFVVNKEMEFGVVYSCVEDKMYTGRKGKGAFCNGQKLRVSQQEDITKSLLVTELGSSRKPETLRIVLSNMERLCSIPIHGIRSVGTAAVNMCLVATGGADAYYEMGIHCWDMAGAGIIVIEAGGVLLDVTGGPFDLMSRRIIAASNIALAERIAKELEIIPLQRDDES
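CHO-M1 cells (CHO stably expressing M1 receptor), compound up to 46 uM final, stimulated with carbachol (50 uM as added) in buffer with 50mM LiCl, pH 7.4, 30 min at 37C. Cytosolic IP1 read by TR-FRET; AC50 from Hill fits.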
ALDH1A1 inh – blocks purified human ALDH1A1 activity | P00352 | Purified ALDH1A1, NADH fluorescence, propionaldehyde substrate | AID 1030 | Potency, µM (top dose mostly 75.3 µM), hits mostly inhibitors | hit rate 7.3% among 220,000
PNC inhibitor – blocks assembly of the perinucleolar compartment. PC3M PTB-GFP, PNC prevalence imaging, 16 h; active compounds read low. activity change (PNC), negative = inhibition, % at 10 µM. hit rate 3.1% among 140,000;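 active = readout at or below -70, meaning at least 70% loss of cells showing the perinucleolar compartment, a nuclear body marking cancer cells; inconclusive = readout between -30 and a set limit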
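PC3M cells stably expressing PTB-GFP, 750–1000 cells/well, treated 16 h at 37 °C with compound (23 nl of library stock), in duplicate. After paraformaldehyde fixation and Hoechst stain, imaged at 20x; PNC prevalence scored by image analysis.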
IMPase Li cell – cell-permeable IMPase inhibitors with lithium potentiation. hit rate 0.35% among 210,000. AID 1457. Potency, µM (titrated, usually from 59.4 µM), most hits filed as inhibitors. CHO-M1 cells, IP1 TR-FRET (IP-One), carbachol + lithium; active = well fitted inhibition curve with a large enough effect; inconclusive = small, poorly fitted or top-dose-only effect; inactive = no such curve, though single readings can be large or run the other way;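 note: IP1 builds up when IMPase is blocked and the TR-FRET signal falls; nearly all actives have a fitted effect of over 50% in size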
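Test compounds were applied to CHO-M1 cells previously cultured for 16–30 h at 2000 per well. A small lithium amount accompanied them; after 30 min at 37C, IP1 was quantified by TR-FRET.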
HPGD block – inhibitors of human 15-hydroxyprostaglandin dehydrogenase (HPGD); P15428; purified HPGD, NADH fluorescence kinetic, PGE2 substrate; Potency, µM, hits mostly inhibitors; hit rate 4.3% among 150,000; AID 894
Target sequence (P15428 whole entry, looked up): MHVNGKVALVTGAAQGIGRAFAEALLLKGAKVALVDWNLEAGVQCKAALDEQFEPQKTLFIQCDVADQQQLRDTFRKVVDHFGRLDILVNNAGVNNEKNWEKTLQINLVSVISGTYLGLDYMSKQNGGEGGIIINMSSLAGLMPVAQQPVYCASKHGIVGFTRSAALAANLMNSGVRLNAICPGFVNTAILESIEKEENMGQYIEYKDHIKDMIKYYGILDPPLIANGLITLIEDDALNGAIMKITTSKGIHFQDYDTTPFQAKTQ
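20 nM HPGD preincubated 15 min at room temperature with compound in 50 mM Tris-HCl pH 8, 0.01% Tween 20. Started with 1 mM NAD+ and 30 uM prostaglandin E2; NADH fluorescence (360/450 nm) read 5 times over 30-s intervals, last minus first.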
Each line names hits and unclear results; the compound was inactive in the other large screens. A selection: hits, their analogues and other compounds. The true share with any hit is near 11%. Unless noted, calls come from the whole dose curve; as a rule, active = well fitted inhibition curve with a large enough effect (not every such curve was filed as active); inconclusive = small, poorly fitted or top-dose-only effect, or another doubt; inactive = no such curve, though single readings can be large or run the other way.

COc1ccc(-c2nnc(SCc3c(C)noc3C)o2)cc1	none (no result: IMPase cell inh, PNC inhibitor, HPGD block)
Cc1cc(C(=O)OCC(=O)N2CCN(c3ccccc3)CC2)c2ccccc2n1	ALDH1A1 inh 22µM
C/C(=N\NC(=O)COc1ccc([N+](=O)[O-])cc1)C(C)(C)C	ALDH1A1 inh 20µM
CCn1c(-c2cc(C3CC3)nc3ccccc23)n[nH]c1=S	ALDH1A1 inh inconclusive, HPGD block 13µM (no result: IMPase cell inh)
CC(=O)O[C@H]1CC[C@@]2(C)C(=CC[C@@H]3[C@H]4CC[C@@H]([C@H](C)C(=O)O)[C@]4(C)CC[C@H]32)C1	none (no result: IMPase cell inh, PNC inhibitor)
Cc1cc(-c2n[nH]c(=S)n2/N=C/C=C/c2ccccc2)n[nH]1	HPGD block 15.8µM (no result: IMPase cell inh)
Cc1cccc(NCc2ccc(O)c3ncccc23)c1C	ALDH1A1 inh 10µM (no result: IMPase cell inh, PNC inhibitor, HPGD block)
C[C@@](N)(/C=C\c1ccccc1)C(=O)O	none (no result: IMPase cell inh, PNC inhibitor)
Cc1cccc(-c2nsc(SCC(=O)NCc3ccc4c(c3)OCO4)n2)c1	none
CCOC(=O)N1CCN(C(=O)C2CC(=O)N(c3ccc(OC)cc3)C2c2ccc(OC)cc2)CC1 (centres undefined)	PNC inhibitor -100
CCOC(=O)c1c(-c2ccc(C)o2)csc1NC(=O)CN1CCOCC1	PNC inhibitor inconclusive, HPGD block inconclusive
COc1cc(Br)c(C2CC(=O)Nc3cc(OC)c(OC)c(OC)c32)cc1OC (centres undefined)	none (no result: ALDH1A1 inh, PNC inhibitor, IMPase Li cell, HPGD block)
O=C(CCCSc1nc2ccccc2[nH]1)Nc1nnc(C2CC2)s1	ALDH1A1 inh inconclusive (no result: IMPase cell inh, PNC inhibitor, HPGD block)
COc1ccc(N(CC(=O)NC2CCCCC2)C(=O)CNC(=O)c2ccco2)cc1OC	PNC inhibitor -100.0
CC(C)[C@H](NS(=O)(=O)c1ccccc1)C(=O)OCC(=O)NC(=O)c1cccn1C	ALDH1A1 inh 12.6µM
COc1ccccc1/C=C\C=N\n1c(C2CCCCC2)n[nH]c1=S	ALDH1A1 inh inconclusive, HPGD block 14µM
COc1cc(OC)c2cc(-c3ccncc3)cnc2c1	ALDH1A1 inh inconclusive, HPGD block inconclusive (no result: PNC inhibitor)
COC(=O)[C@@]1(Cc2ccc(OC)cc2)[C@H]2c3cc(C(=O)N(C)C)n(Cc4ccsc4Br)c3C[C@H]2CN1C(=O)c1ccccc1	none (no result: IMPase cell inh, PNC inhibitor)
Cc1ccc(S(=O)(=O)N2CCN(Cc3ccccc3Cl)CC2)cc1	none (no result: ALDH1A1 inh, PNC inhibitor, IMPase Li cell, HPGD block)
O=C(O)[C@@H]1CCCN1Cc1ccc2c(c1)OCO2	none (no result: IMPase cell inh, PNC inhibitor)
O=C1c2c(O)cccc2Cc2cccc(O)c21	ALDH1A1 inh 25µM (no result: IMPase cell inh, PNC inhibitor)
CC(=O)c1sc(-c2ccc(Cl)cc2)nc1C	none (no result: IMPase cell inh, PNC inhibitor, HPGD block)
CCCCNC(=O)C1CC(=O)N(c2ccc(OC)cc2)C1c1ccc(OC)cc1 (centres undefined)	ALDH1A1 inh inconclusive
COc1ccc(N/C(C)=C2/C(=O)C(=O)N(CCO)C2c2ccc(Br)cc2)cc1 (centres undefined)	ALDH1A1 inh inconclusive
COc1ccc(-c2coc3cc(O)cc(O)c3c2=O)cc1	none
CC(C)(C)N1C(=O)[C@H]2[C@H]3[C@H](O)[C@H](O)C/C(=N/OC[C@@H](O)COCc4ccco4)[C@H]3CC[C@@H]2C1=O	none (no result: IMPase cell inh, PNC inhibitor, IMPase Li cell, HPGD block)
COc1ccc2oc(=O)c(-c3nc4ccccc4o3)cc2c1	ALDH1A1 inh inconclusive, PNC inhibitor -81, HPGD block inconclusive
Cc1ccc[n+](-c2nc([O-])sc2C=O)c1	none (no result: IMPase cell inh, PNC inhibitor, HPGD block)
C=CCOc1ccc(C2C(C(=O)c3ccco3)=C(O)C(=O)N2CCCN(CC)CC)cc1 (centres undefined)	ALDH1A1 inh inconclusive (no result: IMPase Li cell, HPGD block)
C[C@](N)(C(=O)O)c1ccc(-c2nn[nH]n2)cc1	ALDH1A1 inh 16µM (no result: PNC inhibitor)
CS(=O)(=O)Nc1cccc(-c2cncnc2NCc2cccs2)c1	none (no result: IMPase cell inh, PNC inhibitor)
O=C(C1CCN(C2CC(=O)N(c3ccc(F)cc3)C2=O)CC1)N1CCOCC1 (centres undefined)	IMPase cell inh inconclusive, ALDH1A1 inh 7.1µM
CC(=O)[C@@]1(O)CC[C@@H]2[C@@H]3CCC4=CC(=O)CC[C@@]4(C)[C@H]3CC[C@]21C	none (no result: ALDH1A1 inh, PNC inhibitor, IMPase Li cell, HPGD block)
Clc1ccccc1-c1nnc2sc(CCc3ccccc3)nn12	ALDH1A1 inh 4µM, HPGD block 8.9µM
CC(C)CC(=O)NC(=S)N1CCN(c2ccc([N+](=O)[O-])cc2Cl)CC1	ALDH1A1 inh inconclusive (no result: IMPase cell inh)
COc1ccc(CNc2cc(-c3ccccc3CN(C)C)ncn2)c(OC)c1	none (no result: IMPase cell inh, PNC inhibitor)
COCc1cc(C)n(CC(=O)Nc2ccc(NC(C)=O)cc2)c(=O)c1C#N	none (no result: ALDH1A1 inh, PNC inhibitor, IMPase Li cell, HPGD block)
Cc1sc2nc(CSCC(=O)Nc3ccccc3C#N)[nH]c(=O)c2c1C	ALDH1A1 inh inconclusive
CN(CCOC(=O)c1ccc2c(c1)OCO2)C(C)(C)C	none (no result: IMPase cell inh, PNC inhibitor, HPGD block)
